Out of some 62,000 compounds screened, about 120 (0.19%) were called active. This is one part of a sample in which actives are shown more often than they occur. Unmarked numbers belong to inactive results. Rule as the data show it: active = inhibition above about 20% (passing the limit was not always enough); inactive = the rest.
What follows are molecules tested against Coagulation factor XI (Homo sapiens) (UniProt P03951) (assay: FXIa protease inhibitors in compound pools, primary screen, biochemical, 10-compound mixtures (AID 680;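 also: each value is inhibition by a whole ten-compound pool holding the compound; 0% = enzyme with no mixture and 100% = wells lacking enzyme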)). Conditions: purified FXIa, fluorogenic substrate, pooled mixtures; at 5 µM; active compounds read high.
Chain of Coagulation factor XI (Homo sapiens) (P03951 19-387 limits assumed): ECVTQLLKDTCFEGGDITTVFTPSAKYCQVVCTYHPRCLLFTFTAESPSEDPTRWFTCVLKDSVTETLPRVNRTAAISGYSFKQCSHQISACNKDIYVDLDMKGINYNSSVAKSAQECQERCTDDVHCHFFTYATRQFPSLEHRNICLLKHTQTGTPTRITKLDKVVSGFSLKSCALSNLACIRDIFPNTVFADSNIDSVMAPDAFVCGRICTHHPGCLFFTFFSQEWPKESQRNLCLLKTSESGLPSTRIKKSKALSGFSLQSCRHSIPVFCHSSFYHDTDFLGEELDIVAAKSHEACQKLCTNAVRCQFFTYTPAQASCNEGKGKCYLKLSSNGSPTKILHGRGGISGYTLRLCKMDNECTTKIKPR
Chain of Coagulation factor XI (Homo sapiens) (P03951 388-625 limits assumed): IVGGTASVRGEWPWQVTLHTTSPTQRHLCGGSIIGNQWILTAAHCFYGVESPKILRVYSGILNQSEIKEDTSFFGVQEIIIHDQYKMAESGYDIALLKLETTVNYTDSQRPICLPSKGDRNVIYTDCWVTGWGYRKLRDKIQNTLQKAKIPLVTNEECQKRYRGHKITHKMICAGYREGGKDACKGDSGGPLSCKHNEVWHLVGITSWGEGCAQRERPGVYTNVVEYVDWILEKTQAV

Row | Structure (SMILES) | inhibition
1 | CCNc1nc(NCC)nc(N(C)n2cnnc2)n1 | -3.07%
2 | CC(C)CNC(=O)c1cc(-c2ccc(Br)cc2)on1 | 5.53%
3 | CC(C)c1ccc(NC(=O)NC2CCCCC2)cc1 | -11.2%
4 | COc1ccc(CCNC(=O)C2CCCN(Cc3nc(-c4cccc(Cl)c4)oc3C)C2)cc1OC (configuration not stated) | 10.1%
5 | COc1ccc(Cc2nnnn2CC(=O)O)cc1 | 3.18%
6 | CC(=O)NC(C)(C)C1CC=C(C)/C(=N\O)C1 (configuration not stated) | 6.99%
7 | CCOc1ccc(/C(O)=C2/C(=O)C(=O)N(Cc3cccnc3)C2c2ccc(N(C)C)cc2)c(C)c1 (configuration not stated) | -2.04%
8 | N#CC(C(N)=O)=C1CCC2(CC1)OCCCCO2 | 4.44%
9 | CCOC(=O)C1CCN(C(=O)COc2cc(C)c(Br)c(C)c2)CC1 | -1.91%
10 | O=C(Cn1nnc(-c2ccc(CN3CCOCC3)cc2)n1)NC1CCCCC1 | 4.01%
11 | COC(=O)CN(c1cccc(C(C)=O)c1)S(C)(=O)=O | 2.59%
12 | CCCCN(C)C(=O)C1CCN(Cc2ccccn2)CC1 | -2.55%
13 | Cn1c(-c2ccc(F)cc2)cnc1SCC(=O)NCc1ccco1 | -1.83%
14 | COc1ccc(-c2c(C)nn3c(N4CCC(C(=O)N5CCCCC5)CC4)cc(C)nc23)cc1OC | 8.56%
15 | COc1cccc(NC(=O)CN(C)S(=O)(=O)c2ccc(C)cc2)c1 | -2.5%
16 | Cc1ccccc1Cn1c(=O)[nH]c2ccccc21 | 4.81%
17 | Cc1csc(NC(=O)NC2(C(F)(F)F)Oc3ccccc3O2)n1 | 0.345%
18 | COc1cccc2c(C)c(C(=O)O)[nH]c12 | -18%
19 | CC(C)CCNC(=O)CCNS(=O)(=O)c1ccc(Cl)cc1 | 6.13%
20 | COC(C)(C)[C@]12CC(O)(C(C)C)ON1[C@H]1CCCCC1N2O (some centres not stated) | -9.49%
21 | CN(C)CCNC(CC(=O)Nc1ccc(Cl)c(Cl)c1)C(=O)O (configuration not stated) | 0.68%

Row | Structure (SMILES) | inhibition
22 | Cn1c(SCC(=O)OC2CCCCC2)nnc1-c1ccc(S(=O)(=O)N2CCCC2)cc1 | -4.25%
23 | CCOC(=O)N1CCC(O)(c2cc(C)c(C)cc2C)CC1 | 9.28%
24 | Cc1cc(C)cc(N(CC(=O)NCC2CCCO2)S(=O)(=O)c2c(C)noc2C)c1 (configuration not stated) | 12.7%
25 | Cc1ccc(C(=O)O)cc1S(=O)(=O)NCC1CCCO1 (configuration not stated) | 8.82%
26 | CCSc1nc2c(c(=O)[nH]1)C(c1cccnc1)C(C(=O)OC(C)C)=C(C)N2 (configuration not stated) | 7.07%
27 | CCNC(=O)CCc1nc(-c2ccc(C(C)(C)C)cc2)no1 | -1.14%
28 | CCOC(=O)N1CCN(C(=O)CSc2nnc(-c3c[nH]c4ccccc34)n2CCOC)CC1 | 6.18%
29 | CCSC(C)CC1C/C(=N/O)c2c(C)noc2C1 (configuration not stated) | 0.87%
30 | COc1ccc(-c2nnc(SC(C)C#N)o2)cc1 (configuration not stated) | -13.7%
31 | Cc1cc(C)c(C#N)c(SCc2[nH]nc3c2C(c2ccccc2)C(C#N)=C(N)O3)n1 (configuration not stated) | 1.67%
32 | CCC(C)Sc1nnc(-c2c[nH]c3ccccc23)n1CCOC (configuration not stated) | 4.33%
33 | COC(=O)CCNc1ccc2c(c1)OCCO2 | -1.79%
34 | O=C(CSc1nnc(-c2ccco2)n1Cc1ccccc1)NC(=O)NCc1ccco1 | 2.1%
35 | CCOC(=O)C1=C(C)NC(C)=C(C(=O)OCC)C1C1=COCCO1 | -9.31%
36 | Cc1cc(C)c2c(n1)nn1c(-n3ccnc3)cc(C)nc21 | 4.82%
37 | O=C(O)CN(Cc1ccco1)S(=O)(=O)c1ccccc1 | 2.68%
38 | O=C1OC(NC(=O)c2ccccc2)C(N2CCOCC2)=C1Cl (configuration not stated) | 1.5%
39 | NC(=O)COc1ccc2c3c(c(=O)oc2c1)CCCCC3 | -3.05%
40 | O=C(CC1(O)C(=O)N(CN2CCOCC2)c2ccccc21)c1ccccc1 (configuration not stated) | 4.51%
41 | O=C(CSc1nnc(-c2ccco2)o1)NCC(=O)c1ccccc1 | 10.1%
42 | CN1CCN(C(=O)c2ccc(NS(=O)(=O)c3ccccc3)cc2)CC1 | 1.27%

Row | Structure (SMILES) | inhibition
43 | CN(C)CCCNC(=O)c1ccc2[nH]c3ccccc3c2c1 | 3.52%
44 | O=C(c1cccc2ccccc12)N1CCN(c2ccccc2F)CC1 | -1.32%
45 | O=c1c(-c2ccccc2)coc2c(CN3CCOCC3)c(O)ccc12 | -0.725%
46 | Cc1ccc(S(=O)(=O)N2CCC(C(=O)OCC(=O)N3CC(=O)Nc4ccccc43)CC2)cc1 | -8.9%
47 | Cc1sc2c(c1C)c(=O)n(-c1ccccc1)c1nncn21 | 0.14%
48 | O=C(Nc1ccc(-c2nnc(-c3ccccc3)o2)cc1)C1CCCO1 (configuration not stated) | 9.26%
49 | Cc1cc(NC(=O)CCC(=O)N(c2ccccc2)C(C(=O)NC2CCCC2)c2ccncc2)no1 (configuration not stated) | 10%
50 | COc1ccc(N2CCN(C(=O)CSc3nnc4ncccn34)CC2)cc1 | 3.9%
51 | CCC(=O)Nc1ccc(C(=O)CSc2nnc(CNc3ccc(Cl)cc3)o2)cc1OC | 1.04%
52 | CC1Cc2ccccc2N1C(=O)Cn1cnc2ccccc2c1=O (configuration not stated) | 3.86%
53 | CCOC(=O)c1c(C)nc(-c2ccccc2)nc1NC(=O)C(C)C | 5.54%
54 | COC(=O)C1=C(C)NC2=C(C(=O)c3ccccc32)C1c1ccc(-c2ccc(C(=O)O)cc2)o1 (configuration not stated) | 8.48%
55 | O=C(NC1CCCCC1)N1CCc2[nH]c3ccccc3c2C1 | 7.75%
56 | Cc1ccc(-c2csc3nnc(SCC(=O)NCc4ccco4)n23)cc1 | 25.9% (active)
57 | COC(=O)c1c(NC(=O)c2cccs2)sc2c1CCCC2 | 5.01%
58 | CCCc1nc(N)nc2c1C(=O)CC(C)(C)C2 | -0.555%
59 | CCc1ccccc1N(CC(=O)NCCSCc1ccco1)S(C)(=O)=O | -9.75%
60 | COC(=O)C1=C(C)N(C)C(C)=C(C(=O)OC)C1c1cccc(Br)c1 | 4.43%
61 | Cc1ccc2nc(-c3ccc(SCC(=O)Nc4cc(C)on4)nc3)[nH]c2c1 | -9.14%
62 | COc1ccc(CCN2C(=O)c3[nH]nc(-c4ccccc4O)c3C2c2ccc(C)cc2)cc1OC (configuration not stated) | 8.98%
